Unmarked numbers belong to inactive results. Unless noted, calls come from the whole dose curve; as a rule, active = well fitted curve in the direction sought with a large enough effect in the main read-out, with a control signal flat (not every such curve was filed as active); inconclusive = small, poorly fitted or top-dose-only effect, or effect the other way, or a change in a side signal; inactive = no such curve, though single readings can be large or run the other way. Records with an inconclusive call do not appear.
Target: Tumor susceptibility gene 101 protein (Homo sapiens) (UniProt Q99816)
Experiment: qHTS Validation Assay for Iinhibitors of HIV-1 Budding by Blocking the Interaction of PTAP/TSG101 (AID 485342; calls by dose curve; note: 0% is about no effect)
Details: TSG101-PTAP binding, fluorescence polarization, 4-point titration; series mostly up to 115 µM; fluorescence change: at the top concentration
How it was run: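 Tsg101 binding domain (10 uM) with FITC-labeled PTAP peptide (50 nM) in HEPES pH 7.5 buffer, 20 min at r.t. with compounds. Binding measured by fluorescence polarization.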

Tumor susceptibility gene 101 protein (Homo sapiens), sequence (Q99816 whole entry, looked up): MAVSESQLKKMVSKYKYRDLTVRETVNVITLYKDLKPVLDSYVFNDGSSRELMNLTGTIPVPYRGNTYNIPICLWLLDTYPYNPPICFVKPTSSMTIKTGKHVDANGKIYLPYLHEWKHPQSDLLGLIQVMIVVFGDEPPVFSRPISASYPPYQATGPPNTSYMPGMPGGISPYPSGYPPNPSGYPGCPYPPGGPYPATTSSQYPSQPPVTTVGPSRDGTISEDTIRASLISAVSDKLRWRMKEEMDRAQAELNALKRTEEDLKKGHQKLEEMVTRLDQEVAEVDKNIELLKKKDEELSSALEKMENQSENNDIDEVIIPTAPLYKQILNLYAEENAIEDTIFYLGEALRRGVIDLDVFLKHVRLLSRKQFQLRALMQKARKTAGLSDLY

Compared with `CC(CCc1ccc(O)cc1)NCCc1ccc(O)c(O)c1` (stereo not drawn), `COc1ccccc1N1CCN(CC(O)COc2cccc3ccccc23)CC1` (stereo not drawn) is lower in “fluorescence change” value: 1.47% for the first, -17.9% for the second.

First: Cn1c(=O)c2[nH]cnc2n(C)c1=O
Second: Cn1cnc2c1c(=O)[nH]c(=O)n2C
The “fluorescence change” value of the first is higher: 3.84% for the first, 2.71% for the second.

First: NCCc1cnc[nH]1
Second: CN(C)CCOC(c1ccccc1)c1ccccc1
The “fluorescence change” value of the first is lower: 1.8% for the first, 4.34% for the second.

Going from `COc1cc2nc(N3CCN(C(=O)C4COc5ccccc5O4)CC3)nc(N)c2cc1OC` (stereo not drawn) to `NC12CC3CC(CC(C3)C1)C2`, the “fluorescence change” value rises from -11.5% to 3.15%.

System: not listed separately
Experiment: qHTS Validation Assay to Find Inhibitors of Chronic Active B-Cell Receptor Signaling (AID 485345);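 note: 0% = untreated basal cells and 100% = 10 µM MG-132 proteasome inhibitor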
Details: ABC-DLBCL cells, chronic BCR signaling reporter, CBG luciferase; series mostly up to 46.1 µM; activity change: at the top concentration
How it was run: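 TMD8 ABC-DLBCL cells with dox-inducible green luciferase–IκBα fusion and red native luciferase; compounds 46 uM–3 nM, 4 h at 37C with doxycycline in 0.5% FBS IMDM. Green/red ratio normalized to basal and 10 uM MG-132.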

Compared with `COc1cc2nc(N3CCN(C(=O)c4ccco4)CC3)nc(N)c2cc1OC`, `CN1CCC(=C2c3ccccc3CC(=O)c3sccc32)CC1` is higher in “activity change” value: -13% for the first, -6.74% for the second.

Compared with `CN1CCC(=C2c3ccccc3C=Cc3ccccc32)CC1`, `O=C(c1ccc(F)cc1)C1CCN(CCn2c(=O)[nH]c3ccccc3c2=O)CC1` is lower in “activity change” value: -0.362% for the first, -8.93% for the second.

First: Nc1c2c(nc3ccccc13)CCCC2
Second: CCC1(c2ccccc2)C(=O)NCNC1=O
The “activity change” value of the first is higher: 4.09% for the first, 0.583% for the second.

First: CCC1(C)CC(=O)NC1=O (stereo not drawn)
Second: Cn1c(=O)c2c(ncn2C)n(C)c1=O
The “activity change” value of the first is lower: -4.28% for the first, 20.9% for the second.

Going from `CC(C)NCC(O)COc1ccc(CCOCC2CC2)cc1` (stereo not drawn) to `COc1ccc2[nH]cc(CCNC(C)=O)c2c1`, the “activity change” value falls from -1.2% to -12.7%.

Compared with `CN(C)c1nc(N(C)C)nc(N(C)C)n1`, `Nc1nc2c(ncn2COC(CO)CO)c(=O)[nH]1` is higher in “activity change” value: -11.9% for the first, -2.8% for the second.

First: NCCS(=O)(=O)O
Second: NC(=O)OCC(COC(N)=O)c1ccccc1
The “activity change” value of the first is higher: -4.27% for the first, -5.19% for the second.

In the case of `CC[N+](CC)(CC)CCOc1cccc(OCC[N+](CC)(CC)CC)c1OCC[N+](CC)(CC)CC`, the “activity change” value is reported as -13.1%.
